{
  "source": "PubChem BioAssay AID1053185",
  "about": "(Broad Institute, 2014)",
  "note": "Potency and affinity values are given separately. The source made the active and inactive calls.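 The calls were made as follows: active = cell killing with fitted half-maximal concentration at most twice the top valid dose; inconclusive = flat partial loss of 30 to 70%, or poor fit; inactive = the rest.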",
  "data": [
    {"assay": "cytotoxicity in HEK293 cells, dose response, cytotoxicity control, cell-based, cherry-picked samples (AID 1053185)", "details": "HEK293T viability, ATP luminescence, 72 h; series mostly up to 26 µM; activity change, negative = cytotoxicity: at the top concentration", "values": [
      {"smiles": "COc1cc(CN2C[C@@H]3N[C@H](C2)C3c2ccc(-c3ccc(C#N)cc3)cc2)cc(OC)c1", "note": "(some centres undefined)", "activity change, negative = cytotoxicity": "-1.68% (inactive)"},
      {"smiles": "CN(C)C(=O)c1cccc(-c2ccc(C3[C@@H]4CN(Cc5ccccc5F)C[C@H]3N4)cc2)c1", "note": "(some centres undefined)", "activity change, negative = cytotoxicity": "-7.48% [at 23.5 µM] (inactive)"},
      {"smiles": "C/C=C/c1ccc([C@H]2[C@@H](CO)N3C(=O)CN(Cc4ccc(F)cc4)C[C@@H]23)cc1", "activity change, negative = cytotoxicity": "-5.85% (inactive)"},
      {"smiles": "CNC[C@@H]1Oc2cc(C#Cc3ccccc3OC)ccc2S(=O)(=O)N([C@H](C)CO)C[C@H]1C", "activity change, negative = cytotoxicity": "-0.997% (inactive)"},
      {"smiles": "C[C@@H]1CN([C@@H](C)CO)C(=O)Cc2cc(NC(=O)C3CCCCC3)ccc2O[C@@H]1CN(C)Cc1ccc(Cl)c(Cl)c1", "activity change, negative = cytotoxicity": "-9.84% (inactive)"},
      {"smiles": "COc1cccc(-c2cccc(-c3nc(C(=O)Nc4ccc(-c5ccccc5)cc4)cc4c3[C@@H](CCO)N(S(=O)C(C)(C)C)C4)c2)c1", "note": "(some centres undefined)", "activity change, negative = cytotoxicity": "-5.79% (inactive)"},
      {"smiles": "O=S(=O)(c1ccc(F)cc1)N1C[C@@H]2N[C@H](C1)C2c1ccc(/C=C/c2ccccc2)cc1", "note": "(some centres undefined)", "activity change, negative = cytotoxicity": "-2.66% (inactive)"},
      {"smiles": "COc1ccc2c3c(n(C)c2c1)[C@@H](CO)N(CC1CC1)CC31CN(C(=O)c2ccc3c(c2)OCO3)C1", "activity change, negative = cytotoxicity": "-7.78% (inactive)"},
      {"smiles": "CO[C@@H](CN(C)Cc1cc(F)ccc1F)[C@@H](C)CN(C(=O)Nc1ccc(C(F)(F)F)cc1)[C@H](C)CO", "activity change, negative = cytotoxicity": "-11.8% (inactive)"}
    ]}
  ]
}
